The results in this text go back to PubChem BioAssay (Tox21).

“And” between values parts separate entries of the source, which are not always exact repeats. Equal entries are not always repeated. Inconclusive results are not listed. Where a call stands in place of a potency, no number is given. Values without a mark were called inactive. The source made the active and inactive calls. Calls follow the shape of the full dose curve.
Potency is read from the fitted curve at half-maximal effect.

The assay in a line: Nuclear factor erythroid 2-related factor 2/antioxidant responsive element (Nrf2/ARE) small molecule agonists: luciferase reporter gene qHTS assay in human keratinocytes (AID 1919969). Also: nearly all actives have a fitted effect of over 35% in size. The note with it: KeratinoSens HaCaT ARE-luciferase, luminescence, 24 h; series mostly up to 92.4 µM. An excerpt: National Center for Advancing Translational Sciences [NCATS]
Division of Preclinical Innovation [DPI]
U.S. Environmental Protection Agency [EPA]
National Institutes of Environmental Health Sciences [NIEHS]
National Toxicology Program [NTP]
U.S. Food and Drug Administration [FDA]
Oxidative stress has been implicated in the pathogenesis of a variety of diseases ranging from cancer to neurodegeneration. The antioxidant response element (ARE) signaling pathway plays an important role in the amelioration of oxidative stress. The KeratinoSens (Givaudan, Switzerland) is an in vitro test method which quantifies luciferase induction as a measure of activation of Keap1-Nrf2-antioxidationt/electrophile response element (ARE) dependant pathway in HaCaT human keratinocytes stably transfected with a selectable plasmid. The KeratinoSens assay is a cell-based assay with a reporter cell line to detect potential skin sensitizers by their ability to induce the Nrf2/ARE-response. The activation of the report gene under culture conditions can be detected by ONE-Glo Luciferase Assay System (Promega, Madison, WI). This cell line has been used to screen the Tox21 10K compound library to identify agonists that induce oxidative stress. The cytotoxicity of the Tox21 compound library against the KS-ARE cell line was tested in parallel by measuring the cell viability using CellTiter- Fluor assay system (Promega, Madison, WI) in the same wells.
HaCaT derived cell line KeratinoSens were dispensed at 1,500 cells/5uL/well in 1536-well white wall/solid bottom plates using a Multidrop Combi (ThermoFisher Scientific, Waltham, MA) dispenser. After the assay plates were incubated at 37 C/5% CO2 for 5 h, 23 nL of compounds dissolved in DMSO, positive controls or DMSO only was transferred to the assay plate by a pintool workstation (Kalypsys, San Diego, CA). The plates were incubated at 37 C/5% CO2 for 23 h, followed by addition of 1uL/well of CellTiter-Fluor reagent into the assay plates using a Flying Reagent Dispenser (Aurora Discovery, San Diego, CA) for cell viability readout that measures cytotoxicity. After 1 h incubation at 37 C/5% CO2 the fluorescence intensity was measured using a ViewLux (PerkinElmer, Shelton, CT) plate reader. Then 4uL/well of One-Glo were added using a Flying Reagent Dispenser. After the plates were incubated at room temperature for 30 min, the luminescence intensity in the assay plates was measured using ViewLux plate reader.
(A reporter such as luciferase makes a cellular process visible.)
For the compound `Cn1c(NCCN(CCO)CCCc2ccc([N+](=O)[O-])cc2)cc(=O)n(C)c1=O`, the Potency result is “inactive”. As to `NC(=O)N1C(=O)C(C(=O)c2cc(Cl)cs2)c2cc(F)c(Cl)cc21` (stereo not given), the Potency entry is “inactive”. Turning to `C=CCOCC(O)CCl` (stereo not given), the Potency result is “inactive”. Consider `Clc1cccc(-c2cc(Cl)cc(Cl)c2)c1`, for which the Potency result is “inactive”.

On to `CCCOc1ccc2c(c1)CC[C@@H]1[C@@H]2CC[C@]2(C)C(OC)CC[C@@H]12` (stereo not given in full), for which the Potency result was “inactive”. `CCCCCc1ccc(O)cc1`: the Potency is 34.4 µM (active).

For `Nc1ccn(C2CO[C@H](CO)O2)c(=O)n1` (stereo not given in full), the Potency result is “inactive”. The same measure, in the same setting: the value for `COC(=O)c1cc(Cl)cc(Cl)c1` was “inactive”; that for `COC(=O)[C@@H]1CC2=CC(=O)CC[C@]2(C)[C@@]23O[C@@H]2C[C@@]2(C)[C@@H](CC[C@@]24CCC(=O)O4)[C@H]13` was “inactive”; that for `O=C(O)Cc1ccc(OCCNC[C@H](O)c2ccccc2)cc1` was 33.5 µM (active). `CCCCCCCCNC(C)C(O)c1ccc(SC(C)C)cc1` (stereo not given): the Potency entry is “inactive”. On the same count and under the same terms, the value for `Cc1c(-c2ccccc2)oc2c(C(=O)OCCN3CCCCC3)cccc2c1=O` was “inactive”. As to `COc1cc2ncnc(Nc3cccc(Cl)c3)c2cc1OC`, the activity, positive = activation was -25.9% [at 19 µM]. As for `Cc1oc(-c2ccccc2)nc1CCOc1cccc2c1ccn2CCC(=O)O`, the Potency result was “inactive”. In the case of `CC[N+](CC)(CC)CCOC(=O)C(C1CCCC1)C1CCCC1`, the Potency entry was “inactive”. `COc1cc(NCc2ccc3nc(N)nc(N)c3c2C)cc(OC)c1OC`: the Potency result is “inactive”. Still for that read-out and setting: the value for `COCCCOCCCOC` was “inactive”.

With `CNCCCCOc1ccccc1Cc1ccccc1`, the Potency result is “inactive”. Still for that read-out and setting: the value for `CC1=C(C(=O)O)N2C(=O)[C@@H](NC(=O)[C@H](N)C3=CCC=CC3)[C@H]2SC1` was “inactive”; that for `CC1=C(/C=C/C(C)=C/C=C/C(C)=C/C=O)C(C)(C)CCC1` was 27.1 µM (active).

For `NCCCN1CCOCC1`, the Potency result was “inactive”. Same read-out and setting: as for `CCN(C)C(=O)Oc1cccc([C@H](C)N(C)C)c1`, the entry is “inactive”; as for `CC(C)(C)C(O)/C=C/c1ccc2c(c1)OCO2` (stereo not given), “inactive”. Regarding `Oc1c(I)cc(Cl)c2cccnc12`, the Potency is 2.16 µM (active) and 3.35 µM (active). Take `CC(C)=CCCC(C)CC(=O)O` (stereo not given): the Potency entry is “inactive”.

On to `O=C(Cl)c1ccc([N+](=O)[O-])cc1`, for which the Potency result is “inactive”. On to `Brc1c2ccccc2c(Br)c2ccccc12`, for which the activity, positive = activation is -5.36% [at 8.39 µM].

In the case of `C=CC(=C)CCC=C(C)C`, the Potency is 68.6 µM (active).

`O=C(Nc1cccc(C(F)(F)F)c1)c1cc(Br)cc(Br)c1O`: the Potency was 9.69 µM (active). Still for that read-out and setting: the value for `CO/N=C(/C(=O)N[C@@H]1C(=O)N2C(C(=O)[O-])=C(C[n+]3ccn4ncccc43)CS[C@H]12)c1nsc(N)n1` was “inactive”. With `CCCCN(CCC(=O)OCC)C(C)=O`, the Potency result is “inactive”. Same read-out and setting: the value for `CC(C)=CCOc1ccc(/C=C/C(=O)c2ccc(OCC=C(C)C)cc2OCC(=O)O)cc1` was 26.6 µM (active); that for `CCO[C@H](Cc1ccc(OCCc2ccc(OS(C)(=O)=O)cc2)cc1)C(=O)O` was “inactive”; that for `O=C1c2ccccc2C(=O)c2c(O)c(O)cc(O)c21` was “inactive”.

On to `CC(C)(C)C1CCCCC1=O` (stereo not given), for which the Potency entry is “inactive”. Still for that read-out and setting: as for `CCCCCCCC/C=C/CCCCCCCC1=NCCN1CCO`, the entry is “inactive”. With `O=C(N[C@@H](c1ccccc1)[C@@H]1CCCCN1)c1cccc(C(F)(F)F)c1Cl`, the Potency result was “inactive”.

Turning to `CC(NCCC(c1ccccc1)c1ccccc1)c1ccccc1` (stereo not given), the Potency result was “inactive”. For the compound `Cc1ccc2ccc3cccc4ccc1c2c34`, the Potency result is “inactive”.

For the compound `O=S(=O)(O)c1cc(S(=O)(=O)O)c2c(N=Nc3ccccc3)c(O)ccc2c1`, the Potency result was “inactive”.
